The text below walks through data of PubChem BioAssay (Tox21).

Inconclusive results are not listed. Unmarked numbers belong to inactive results. Active and inactive are the calls of the source. Calls come from the whole dose curve; as a rule, active = well fitted inhibition curve with a large enough effect in the signal ratio in the repeat runs (not every such curve was filed as active); inconclusive = weak or mixed curves, or effect the other way; inactive = no such curve, though single readings can be large or run the other way; the % refers to the signal ratio.
% is set by controls: 0 for no effect and ±100 for the full control effect.

Sequence of Bile acid receptor (Homo sapiens) (Q96RI1 whole entry, looked up): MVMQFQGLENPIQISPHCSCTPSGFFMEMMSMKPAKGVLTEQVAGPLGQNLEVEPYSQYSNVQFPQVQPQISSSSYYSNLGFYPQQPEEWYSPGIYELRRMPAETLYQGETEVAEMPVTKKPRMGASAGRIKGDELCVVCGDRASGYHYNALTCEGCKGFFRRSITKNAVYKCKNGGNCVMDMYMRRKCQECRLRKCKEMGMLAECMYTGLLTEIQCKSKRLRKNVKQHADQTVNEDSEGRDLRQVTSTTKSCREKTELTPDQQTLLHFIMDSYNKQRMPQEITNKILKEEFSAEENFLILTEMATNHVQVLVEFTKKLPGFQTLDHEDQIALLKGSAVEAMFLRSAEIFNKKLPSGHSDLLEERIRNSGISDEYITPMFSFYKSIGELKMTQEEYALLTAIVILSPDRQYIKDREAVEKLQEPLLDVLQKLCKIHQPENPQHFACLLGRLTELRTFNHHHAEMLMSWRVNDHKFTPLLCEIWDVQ

For the assay, the target named is Bile acid receptor (Homo sapiens) (UniProt Q96RI1). Briefly: qHTS assay to identify small molecule antagonists of the farnesoid-X-receptor (FXR) signaling pathway (AID 743217). The conditions noted are these: HEK293T FXR-UAS-bla, beta-lactamase ratio, CDCA-stimulated, 16 h; series mostly up to 62.6 µM; activity change, negative = inhibition: at the top concentration. The text has this:
U.S. Tox21 Program National Center for Advancing Translational Sciences [NCATS] NIH Chemical Genomics Center [NCGC] U.S. Environmental Protection Agency [EPA] National Institutes of Environmental Health Sciences [NIEHS] National Toxicology Program [NTP] U.S. Food and Drug Administration [FDA] Tox21 Assay Overview: The farnesoid-X-receptor (FXR), a nuclear hormone receptor, is highly expressed in liver, intestine, kidney and adrenal cortex. Natural ligands of FXR are the bile acids (Cholic acid, Chenodeoxy cholic acid etc). FXR is an important regulator of diverse metabolic pathways, including the bile acid homeostasis, lipid and glucose metabolisms. FXR regulates the expression of target genes by binding either as a monomer or as a heterodimer with the retinoid X receptor (RXR). Numerous studies have reported that FXR exerts protective function during cholestasis, diabetes, liver regeneration, and cancer. To identify compounds that inhibit FXR signaling, GeneBLAzer FXR-UAS-bla HEK 293T cell line (Invitrogen, Carlsbad, CA) containing a beta-lactamase reporter gene under the control of a UAS response element was used to screen the Tox21 10K compound library.
Tox21 Assay Protocol Summary: FXR-bla cells were dispensed at 5000 cells/5uL/well in 1536-well black wall/clear bottom plates using a Multidrop Combi (Thermo Fisher Scientific, Waltham, MA) dispenser. After the assay plates were incubated at 37C and 5% CO2 for 5 h, 23 nL of compounds dissolved in DMSO, positive controls or DMSO only was transferred to the assay plate by a Pintool station (Kalypsys, San Diego, CA), followed by addition of 1 uL Chenodeoxycholic acid (50 uM, final concentration in the wells). The assay plates were incubated at 37C for 16 h. After 1 uL of LiveBLAzerTM B/G FRET substrate was added using a Bioraptr Flying Reagent Dispenser (FRD) workstation (Beckman Coulter, Indianapolis, IN), the plates were incubated at room temperature for 2 h, and fluorescence intensity was measured by an Envision plate reader (PerkinElmer, Shelton, CT).
For orientation: qHTS replaces the single test concentration by a dilution series.
Take `COc1nc(NC(C)C)nc(NC(C)C)n1`: the result was inactive.
As to `O=C(O)Cc1ccccc1`, the outcome was inactive.
For `CNC(=O)O/N=C/C(C)(C)SC`, the result was inactive.
`O=C(O)CCCc1ccc(N(CCCl)CCCl)cc1`: the outcome was inactive.
As to `C=CC(=O)OCCCCCC(C)C`, the outcome was inactive.
Turning to `Nc1ccc(N)cc1`, the “activity change, negative = inhibition” value was -2.59%.
Take `CNCC(O)c1ccc(O)cc1` (stereo not given): the outcome was inactive.
As to `Cc1cc(O)ccc1Cl`, the outcome was inactive.
Same read-out and setting: the value for `CNC(=O)O/N=C/C(C)(C)S(C)=O` (stereo not given) was “inactive”.
Turning to `Cc1cccc(N)c1C`, the outcome was inactive.
With `CCCCC(CC)C(=O)Cl` (stereo not given), the result was inactive.
With `C[C@H]1C(=O)O[C@@H]2CCN3CC=C(COC(=O)[C@](C)(O)[C@]1(C)O)[C@H]23`, the outcome was inactive.
Take `Nc1nc(N)nc(NC2CC2)n1`: the outcome was inactive.
The same measure, in the same setting: then `CCOC(=O)CC(SP(=O)(OC)OC)C(=O)OCC` (stereo not given), with “inactive”; and `c1ccc2c(c1)CCCC2`, with “inactive”.
On to `C=CCN=C=S`, for which the outcome was inactive.
Turning to `Nc1cc(Cl)cc(Cl)c1`, the outcome was inactive.
Consider `CCCOC(=O)c1ccccc1C(=O)OCCC`, for which the result was inactive.
Same read-out and setting: then `CCOc1ccc(N)cc1`, with “inactive”; and `CC(C)CCCCCCOC(=O)c1ccccc1C(=O)OCCCCCCC(C)C`, with “inactive”.
Take `Cc1cccc(C)c1N`: the result was inactive.
Consider `Cc1cccc(C)c1NC(=O)CN1CCCC1=O`, for which the result was inactive.
In the case of `OCc1ccco1`, the “activity change, negative = inhibition” value is 0.33% [at 81.1 µM].
Take `ClCCOCCCl`: the outcome was inactive.
Same read-out and setting: then `CSc1nnc(C(C)(C)C)c(=O)n1N`, with “inactive”.
With `[N-]=[N+]=CC(=O)OC[C@H](N)C(=O)O`, the “activity change, negative = inhibition” value is 0.517%.
Consider `O=C(O)C(Br)Br`, for which the result was inactive.
`FC(F)(F)c1ccc(Cl)cc1`: the “activity change, negative = inhibition” value was -8.7%.
As to `COC(=O)Nc1cccc(OC(=O)Nc2cccc(C)c2)c1`, the outcome was inactive.
For `CNc1cnn(-c2cccc(C(F)(F)F)c2)c(=O)c1Cl`, the outcome was inactive.
As for `CC(=O)C1CCOC1=O` (stereo not given), the result was inactive.
Still for that read-out and setting: the value for `COP(=S)(OC)SCN1C(=O)c2ccccc2C1=O` was “inactive”; that for `Clc1cnc(Oc2ccc(Oc3ncc(Cl)cc3Cl)cc2)c(Cl)c1` was “inactive”; that for `Nc1ncc([N+](=O)[O-])s1` was “inactive”.
Regarding `N#CN=C(N)N`, the result was inactive.
On the same count and under the same terms, then `CNC(=O)Oc1cccc2ccccc12`, with “inactive”; and `Cl[C@H]1OCCO[C@@H]1Cl`, with “inactive”; and `O=C(O)C1C(C(=O)O)C2(Cl)C(Cl)=C(Cl)C1(Cl)C2(Cl)Cl` (stereo not given), with “inactive”.
For the compound `OCCCCO`, the result was inactive.
As for `O=[N+]([O-])c1ccc(Cl)c(Cl)c1`, the outcome was inactive.
